Assay results: PubChem BioAssay AID1159580 (chemical genetic matrix, 2015)
Values joined by “and” are separate entries in the source; they are usually repeats but may differ in a detail not shown here. Identical values can stand only once. Hit rate of the full screen: of about 5,500 compounds, about 2,000 (36%) were called active. About 18% were inconclusive and are not listed. No stated cut-off is given here; in the data, active means normalized growth mostly below about 0.91 (no sharp cut-off); inconclusive means no clear call, values can overlap the other calls; inactive means mostly above about 0.92. The list shows a part of the results.

Test: chemical genetic growth profiling, strain panel (AID 1159580);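 further: tested at 20 µM; growth read once vehicle control cultures reached saturation at 30 °C; 1 = growth at the plate median or of vehicle wells; lower values mean less growth of the strain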
Conditions: S. cerevisiae deletion strains, growth OD

Measured: normalized growth

CC1(C)CC2C1CC[C@]1(CBr)CCC3C(CC(=O)O)C(=O)O[C@@]32C1 (stereo partly specified)
inactive: locus YAL021C, strain ccr4, hits give low values 0.992 | locus YAL026C, strain drs2, hits give low values 1.02 | locus YAL030W, strain snc1, hits give low values 1.01 | locus YBL061C, strain skt5, hits give low values 1.01 | locus YBR009C, strain hhf1, hits give low values 1.03 | locus YBR021W, strain FUR4, hits give low values 1.01 | locus YBR023C, strain chs3, hits give low values 1.01 | locus YBR171W, strain sec66, hits give low values 1.01 | locus YBR229C, strain ROT2, hits give low values 0.958 | locus YBR231C, strain swc5, hits give low values 1.01 | locus YBR279W, strain paf1, hits give low values 1.01 | locus YCL011C, strain gbp2, hits give low values 1.01 | locus YCL016C, strain dcc1, hits give low values 1.01 | locus YCL029C, strain bik1, hits give low values 0.985 | locus YCL061C, strain MRC1, hits give low values 1.01 | locus YCL069W, strain vba3, hits give low values 1.01 | locus YCR088W, strain abp1, hits give low values 1.01 | locus YDL005C, strain med2, hits give low values 1 | locus YDL035C, strain GPR1, hits give low values 0.984 | locus YDL040C, strain nat1, hits give low values 1.01 | locus YDL074C, strain BRE1, hits give low values 1 | locus YDL101C, strain DUN1, hits give low values 1 | locus YDL134C, strain PPH21, hits give low values 1.05 | locus YDL185W, strain tfp1, hits give low values 0.971 | locus YDL192W, strain arf1, hits give low values 0.976 | locus YDR001C, strain nth1, hits give low values 1.01 | locus YDR069C, strain doa4, hits give low values 1.02 | locus YDR101C, strain arx1, hits give low values 0.98 | locus YDR137W, strain rgp1, hits give low values 0.997 | locus YDR150W, strain NUM1, hits give low values 1 | locus YDR159W, strain sac3, hits give low values 1.03 | locus YDR162C, strain NBP2, hits give low values 0.976 | locus YDR195W, strain ref2 1 | locus YDR297W, strain sur2, hits give low values 1.01 | locus YDR318W, strain mcm21, hits give low values 0.989 | locus YDR334W, strain swr1, hits give low values 1.01 | locus YDR335W, strain msn5, hits give low values 1.02 | locus YDR388W, hits give low values 1 | locus YDR392W, strain spt3, hits give low values 0.968 | locus YDR502C, strain sam2, hits give low values 1.03 | locus YEL003W, strain gim4, hits give low values 1.02 | locus YEL037C, strain rad23, hits give low values 1.01 | locus YEL061C, strain CIN8 (second series), hits give low values 1.01 | locus YEL061C, strain CIN8, hits give low values 0.978 | locus YER015W, strain faa2, hits give low values 1 | locus YER016W, strain bim1, hits give low values 1.02 | locus YER110C, hits give low values 0.984 | locus YER111C, strain swi4, hits give low values 1.01 | locus YER155C, strain BEM2 (second series), hits give low values 1.04 | locus YER155C, strain BEM2, hits give low values 0.986 | locus YER167W, strain BCK2, hits give low values 0.993 | locus YFR010W, strain ubp6, hits give low values 1.01 | locus YGL078C, strain dbp3, hits give low values 1.04 | locus YGL086W, strain mad1, hits give low values 1 | locus YGL167C, strain pmr1, hits give low values 1.01 | locus YGL173C, strain kem1, hits give low values 1.01 | locus YGL227W, strain vid30, hits give low values 1.02 | locus YGL240W, strain doc1, hits give low values 1.03 | locus YGL248W, strain PDE1, hits give low values 1.03 | locus YGL253W, strain hxk2, hits give low values 1.01 | locus YGR135W, strain pre9, hits give low values 1.09 | locus YGR229C, strain SMI1, hits give low values 0.965 | locus YGR252W, strain gcn5, hits give low values 1.08 | locus YHR013C, strain ard1, hits give low values 1.01 | locus YHR027C, strain rpn1, hits give low values 1.01 | locus YHR030C, strain SLT2, hits give low values 0.983 | locus YHR079C, strain IRE1 (second series), hits give low values 0.994 | locus YHR079C, strain IRE1, hits give low values 1.02 | locus YHR094C, strain hxt1, hits give low values 0.979 | locus YHR129C, strain ARP1, hits give low values 0.995 | locus YHR142W, strain chs7, hits give low values 0.998 | locus YHR200W, strain rpn10, hits give low values 1 | locus YIL066C, strain RNR3, hits give low values 0.98 | locus YIL073C, strain SPO22, hits give low values 1.07 | locus YIL125W, strain kgd1, hits give low values 0.984 | locus YIR030C, strain dcg1, hits give low values 0.992 | locus YJL092W, strain hpr5, hits give low values 1.01 | locus YJL095W, strain BCK1 (second series), hits give low values 1.02 | locus YJL095W, strain BCK1, hits give low values 1.07 and 0.997 | locus YJL115W, strain asf1, hits give low values 1.02 | locus YJL129C, strain trk1, hits give low values 0.997 | locus YJL134W, strain LCB3, hits give low values 0.993 | locus YJL154C, strain vps35, hits give low values 1 | locus YJL164C, strain tpk1, hits give low values 1.03 | locus YJL166W, strain qcr8, hits give low values 1 | locus YJL168C, strain set2, hits give low values 1 | locus YJL187C, strain SWE1 (second series), hits give low values 1.02 | locus YJL187C, strain SWE1, hits give low values 1.02 | locus YJR066W, strain TOR1, hits give low values 0.922 | locus YJR075W, strain HOC1, hits give low values 1.02 | locus YKL009W, strain mrt4, hits give low values 0.976 | locus YKL068W, hits give low values 0.989 | locus YKL085W, strain MDH1 (second series), hits give low values 0.995 | locus YKL085W, strain MDH1, hits give low values 0.995 | locus YKL160W, strain elf1, hits give low values 0.99 | locus YKL190W, strain CNB1, hits give low values 0.994 | locus YKR001C, strain vps1, hits give low values 0.993 | locus YKR026C, strain gcn3, hits give low values 0.996 | locus YKR091W, strain srl3, hits give low values 1.01 | locus YLL001W, strain dnm1, hits give low values 1.03 | locus YLL026W, hits give low values 1.02 | locus YLL041C, strain sdh2, hits give low values 1.01 | locus YLR027C, strain aat2, hits give low values 1.01 | locus YLR039C, strain RIC1, hits give low values 1.07 | locus YLR058C, strain SHM2, hits give low values 0.996 | locus YLR102C, strain apc9, hits give low values 0.995 | locus YLR113W, strain HOG1, hits give low values 1.03 | locus YLR221C, strain rsa3, hits give low values 1.01 | locus YLR258W, strain gsy2, hits give low values 1.03 | locus YLR262C, strain YPT6 (second series), hits give low values 0.976 | locus YLR268W, strain sec22, hits give low values 0.96 | locus YLR320W, strain mms22, hits give low values 1.02 | locus YLR330W, strain CHS5, hits give low values 0.992 | locus YLR342W, strain FKS1, hits give low values 1.01 | locus YLR357W, strain rsc2, hits give low values 1.04 | locus YLR370C, strain arc18, hits give low values 1.01 | locus YLR371W, strain rom2, hits give low values 1.01 | locus YLR384C, strain iki3, hits give low values 1.01 | locus YLR418C, strain cdc73, hits give low values 1.04 | locus YML016C, strain PPZ1, hits give low values 0.997 | locus YML032C, strain rad52, hits give low values 0.992 | locus YML120C, strain ndi1, hits give low values 1.02 | locus YML124C, strain tub3, hits give low values 0.992 | locus YMR058W, strain fet3, hits give low values 1.02 | locus YMR078C, strain ctf18, hits give low values 0.998 | locus YMR125W, strain sto1, hits give low values 1 | locus YMR129W, hits give low values 1.01 | locus YMR205C, strain PFK2, hits give low values 1.02 | locus YMR223W, strain ubp8, hits give low values 1.02 | locus YMR231W, strain pep5, hits give low values 1 | locus YMR307W, strain GAS1, hits give low values 1.06 | locus YNL067W, strain RPL9B, hits give low values 1.03 | locus YNL071W, strain lat1, hits give low values 1.01 | locus YNL128W, strain TEP1, hits give low values 0.984 | locus YNL153C, strain GIM3, hits give low values 1.03 | locus YNL183C, strain NPR1, hits give low values 0.924 | locus YNL209W, strain ssb2, hits give low values 1.01 | locus YNL233W, strain BNI4, hits give low values 1.06 | locus YNL248C, strain rpa49, hits give low values 1.01 | locus YNL250W, strain rad50, hits give low values 0.973 | locus YNL271C, strain bni1, hits give low values 0.987 | locus YNL298W, strain CLA4, hits give low values 1 | locus YNL307C, strain MCK1, hits give low values 1.04 | locus YNL322C, strain KRE1 (second series), hits give low values 1.01 | locus YNL322C, strain KRE1, hits give low values 0.988 | locus YNR049C, strain mso1, hits give low values 1.02 | locus YNR052C, strain pop2, hits give low values 1.04 | locus YOL006C, strain TOP1, hits give low values 1.06 | locus YOL012C, strain htz1 1 | locus YOL147C, strain pex11, hits give low values 0.99 | locus YOR001W, strain rrp6, hits give low values 1.01 | locus YOR061W, strain CKA2, hits give low values 0.972 | locus YOR069W, strain VPS5, hits give low values 1.01 | locus YOR070C, strain gyp1, hits give low values 1.03 | locus YOR080W, strain dia2, hits give low values 1 | locus YOR083W, strain WHI5, hits give low values 0.986 | locus YOR106W, strain vam3, hits give low values 1.01 | locus YOR136W, strain idh2, hits give low values 0.994 | locus YOR144C, strain elg1, hits give low values 0.988 | locus YOR184W, strain ser1, hits give low values 0.957 | locus YOR231W, strain MKK1, hits give low values 1.01 | locus YOR265W, strain rbl2, hits give low values 1.01 | locus YOR270C, strain vph1, hits give low values 0.999 | locus YOR290C, strain snf2, hits give low values 0.99 | locus YOR316C, strain cot1, hits give low values 1 | locus YPL051W, strain arl3, hits give low values 1 | locus YPL078C, strain atp4, hits give low values 1.01 | locus YPL106C, strain sse1, hits give low values 1.02 | locus YPL240C, strain hsp82, hits give low values 1.01 | locus YPL241C, strain CIN2, hits give low values 0.999 | locus YPL256C, strain CLN2, hits give low values 0.972 | locus YPR119W, strain clb2, hits give low values 0.993 | locus YPR141C, strain kar3, hits give low values 0.991 | locus YPR163C, strain tif3, hits give low values 0.994 | locus YPR167C, strain met16, hits give low values 0.999 | strain wtn01, hits give low values 0.984
